This is part of a sample that, as a whole, favours compounds with a hit. Of some 83,000 tested, about 20% had one in any assay.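 For each line, cells grew in 96-well plates with the test compound present at a single concentration for 48 hours.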 Unmarked numbers belong to inactive results. Activity calls are given as the source filed them. Rule for the calls: active = growth percent below 10; inactive = the rest.
Tested on: HL-60(TB) leukemia
Assay: NCI-60 one-dose screen, 48 h (100 = growth as untreated, 0 = no growth, -100 = all killed)
Conditions: 10 µM unless noted

With `C1=C2CCCC3=Cc4ccccc4OC23Oc2ccccc21` the growth was 8.47% (active).
For `CCC(C)(C)c1ccc(OCCCCCCN2CCNCC2)cc1`, the growth was -17.4% (active).
For `Cc1ncc(C(=O)Nc2ccc(CN3CCN(C)CC3)c(C(F)(F)F)c2)cc1C#Cc1cnc(N)c2ccncc12`, the growth was -52.8% (active).
With `CCCSc1ccc2nc(NC(=O)OC)[nH]c2c1` the growth was 7.7% (active).
For `C=C[C@@H]1C[C@H](O)Cc2c(C)cc(C)cc2N1`, the growth was -16.4% (active).
`N=C(N)c1ccc(-c2ccc(-c3ccc(F)cc3)s2)nc1` was tested, and the growth was -28% (active).
`O=C(N/N=C/c1ccncc1)c1ccc(C(F)(F)F)nc1Nc1cccc(C(F)(F)F)c1` was tested, and the growth was -16.7% (active).
In the case of `Clc1ccc(Nc2nc(Nc3ccc(Cl)cc3)nc(Nc3ccc(-c4cc(-c5cccc(Cl)c5)on4)cc3)n2)cc1`, the growth is reported as -50% (active).
With `CCN(CC)CCCCCCCNc1c2ccc(Cl)cc2nc2ccc(OC)cc12` the growth was -46.9% (active).
For `CC[C@]1(O)C[C@@H]2CN(CCc3c([nH]c4ccccc34)[C@@](C(=O)OC)(c3cc4c(cc3OC)N(C)[C@H]3[C@@](O)(C(N)=O)[C@H](O)[C@]5(CC)[C@@H]6C[C@@H]6CN6CC[C@]43[C@@H]65)C2)C1`, the growth was -3.28% (active).

Going from `O=C(O)COc1ccc(Cl)c(Cl)c1` to `CNS(=O)(=O)c1ccc(Cl)c(Cl)c1`, the growth rises from 111% to 137%.

First: CN1CCN(/C=C2\CC(C(=O)NCc3ccc(Cl)cc3Cl)NC2=O)CC1 (centres undefined)
Second: CCOC(=O)c1c(-c2ccc(Cl)cc2)c(C#N)c(=O)n(-c2ccccc2CC)c1N
The growth of the first is lower: 103% for the first, 144% for the second.

Going from `CC(C)(CNC1CCCCC1)OC(=O)c1ccccc1` to `CC(=O)Nc1scc[n+]1Cc1ccccc1`, the growth falls from 95.3% to 55.3%.

Going from `C[C@H]1c2ccccc2CN1CCCOc1cc2c(cc1OCC1CC1)C1(CCCC1)C(N)=N2` to `COc1cc(C2CC(=O)c3ccccc3N2)cc(OC)c1OC` (centres undefined), the growth rises from 31% to 98.8%.

First: COc1cc2nc(Nc3cccc(C(=O)O)c3)nc(N)c2cc1OC
Second: Cc1cc(C(=O)O)c(C)n1-c1cccc(C(=O)O)c1
The growth of the first is higher: 109% for the first, 56.2% for the second.

First: N#Cc1ccc(-c2ccc(-c3cccs3)o2)cc1F
Second: C=CC(=O)Nc1cccc(Nc2nc(SC)nc(-c3cccc([N+](=O)[O-])c3)c2C#N)c1
The growth of the first is higher: 89.3% for the first, 63.4% for the second.

First: CCCCOC(=O)/C=C\C(=O)NC(N)=O
Second: CCCCCC(CCCCC)C(=O)O
The growth of the first is lower: 56.8% for the first, 90.4% for the second.

Going from `COc1cccc(-c2nn(-c3ccccc3)cc2-c2ccnc(NCCCN)c2)c1` to `Cc1[nH]n(-c2ccccc2)c2nc3nncc3c(-c3ccc(Cl)cc3)c12`, the growth rises from 39.6% to 110%.

First: N=c1c(S(=O)(=O)c2ccccc2)cc2c(=O)n3ccccc3nc2n1C1CCCC1
Second: Cc1cc(C)nc(NS(=O)(=O)c2ccc(Nc3nc4nc(SCc5ccccc5)nc(-c5ccc(O)cc5)c4c(=O)[nH]3)cc2)n1
The growth of the first is higher: 104% for the first, 86.3% for the second.

Going from `COc1cc(NC(=O)c2cncnc2Nc2ccc3c(ccn3Cc3cccc(F)c3)c2)cc(OC)c1` to `O=C(/C=C/c1ccco1)c1cccc(Nc2nc(Nc3ccccc3)nc(Nc3ccccc3)n2)c1`, the growth rises from 21% to 91.1%.

First: COc1ccc(C(=O)c2ccc(C)cc2)c(OC)c1OC
Second: C=C(c1ccc(C(=O)O)cn1)c1cc2c(cc1C)C(C)(C)CCC2(C)C
The growth of the first is higher: 93.4% for the first, 84.9% for the second.

Compared with `Clc1ccc(SSc2ccc(Cl)cc2)cc1`, `Cn1c(=O)c2c(c3ccccc31)OC(N)=C(C#N)C21C(=O)c2ccccc2C1=O` is lower in growth: 102% for the first, 98.1% for the second.

Compared with `COc1ccc2c(c1)oc1c(C)c3c(c(C)c12)C(=O)N(N)C3=O`, `CC(=O)Nc1c(Br)cc2c(c1Br)Cc1cc(Br)ccc1-2` is higher in growth: 38.3% for the first, 98.5% for the second.

Compared with `Cn1cc(-c2nc(-c3c[nH]c4ncccc34)cs2)c2cc(Br)ccc21`, `C#CCn1c(C)cc(C)c(C#N)c1=O` is higher in growth: 79.1% for the first, 101% for the second.

With `CCOC(=O)C1CCNC(=O)C1=O` (centres undefined) the growth was 86%.
